PubChem BioAssay (NCATS)
Inconclusive results are not listed. Active and inactive are the calls of the source. Unless noted, calls follow the shape of the dose curve; as a rule, active = well fitted curve in the direction sought with a large enough effect; inconclusive = small, poorly fitted or top-dose-only effect, or another doubt; inactive = no such curve, though single readings can be large; an effect the other way counts as inactive or inconclusive.

Tests used:
[1] = AP1 Signaling Pathway (AID 357; active = well fitted curve in either direction with a large enough effect, not every such curve was filed as active;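 also: ME-180 reporter cells stimulated with EGF at its EC50 level; % is scaled to controls: 0 for no effect and ±100 for the full control effect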); settings: ME-180 AP-1-bla reporter, EGF-induced, beta-lactamase ratio, 5 h; at 7.69 µM (top of the series) unless noted
Summary of the method: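 Read-out was the 460nm/530nm emission ratio (excitation 405nm) after CCF4 loading for 2.5 hours at room temperature. Cells carried an AP-1-driven beta-lactamase reporter, were stimulated with EC50 EGF plus compound for 5 hours, and AC50 values came from titrations.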

[2] = target: Cytochrome P450 1A2 (Homo sapiens) (UniProt P05177); assay: p450-cyp1a2 (AID 410; calls by dose curve; also: potency is read from the fitted curve at half-maximal effect;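 as to activity change, negative = inhibition: -100% = full effect of reference inhibitor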)
Summary of the method: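 Read-out is luminescence from luciferin produced by CYP1A2 demethylation of Luciferin-ME (100uM, at Km). Detection reagent stopped the 60 min NADPH-dependent reaction; signals were normalized to 57 uM furafylline.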

[3] = NFAT Signaling Pathway (AID 444; active = well fitted curve in either direction with a large enough effect, not every such curve was filed as active;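 also: carbachol stimulus at about its EC50 of 1 µM final; % is scaled to controls: 0 for no effect and ±100 for the full control effect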); settings: Jurkat NFAT-bla M1, carbachol, beta-lactamase ratio, 5 h; at 7.69 µM (top of the series) unless noted
Summary of the method: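 Jurkat cells carrying an NFAT-driven β-lactamase reporter and co-transfected muscarinic M1 receptor were treated with compound plus carbachol (1 uM final, an EC50 level) for 5 h at 37 °C. CCF4 loading followed for 1 h at RT; 460/530 nm ratio gave %activity.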

[4] = Stat Signaling Pathway (AID 446; active = well fitted curve in either direction with a large enough effect, not every such curve was filed as active;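 also: ME-180 cervical cancer cells given 40 pM IL-6 alongside compound; SIE-controlled beta-lactamase reporter measured as 460/530 nm FRET emission ratio; % is scaled to controls: 0 for no effect and ±100 for the full control effect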); settings: ME-180 SIE beta-lactamase reporter, IL-6 stimulated, 5 h; at 7.69 µM (top of the series) unless noted
Summary of the method: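 Emission at 460 and 530 nm (excitation 405 nm) reports SIE-controlled beta-lactamase in ME-180 cells. Cells received compound with 40 pM IL-6 for 5 hrs at 37 C; data scaled between 300 pM IL-6 and 125 nM JAK-inhibitor controls.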

[5] = target: Glucocorticoid receptor (Homo sapiens) (UniProt P04150); assay: GR-GFP Redistribution (AID 450;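 active = compounds whose dose series gives a full or clear partial fitted curve of increased nuclear translocation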; also: potency is read from the fitted curve at half-maximal effect); settings: U2OS GR-GFP nuclear translocation, laser cytometry, 2 h
[6] = target: Glucocorticoid receptor (Homo sapiens) (UniProt P04150); assay: GR-EFC Redistribution (AID 451; calls by dose curve; also: potency is read from the fitted curve at half-maximal effect); settings: CHO-K1 GR-EFC translocation, beta-gal luminescence, 2 h
Summary of the method: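 CHO-K1 cells stably expressing nuclear-localized β-gal enzyme acceptor and GR fused C-terminally to the enzyme donor fragment; ligand-driven nuclear translocation restores β-gal by complementation. Compounds titrated up to 46 uM final, 2 h at 37 °C; luminescence read.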

[7] = target: Mitogen-activated protein kinase 10 (Mus musculus) (UniProt Q61831); assay: JNK3 AlphaScreen Assay (AID 530; active = well fitted curve in either direction with a large enough effect, not every such curve was filed as active;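 also: kinase came from lysate of stimulated human HepG2 cells; signal reports phosphorylation of biotinylated GST-cJun 1-79 at Ser73 with 10 µM ATP; % is scaled to controls: 0 for no effect and ±100 for the full control effect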)
Summary of the method: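 Biotinylated GST-cJun(1-79) served as substrate for JNK3 in HepG2 lysates stimulated with IL-1beta and TNF-alpha. ATP was 10 uM final, pH 7.6. Ser73 phosphorylation was quantified by AlphaScreen (680 nm excitation).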

[8] = target: 3',5'-cyclic-AMP phosphodiesterase 4B (Homo sapiens) (UniProt Q07343); assay: qHTS Assay for Inhibitors of PDE-IV (AID 607; active = well fitted activation curve with a large enough effect in the main read-out, with a control signal flat, not every such curve was filed as active; also: % of control where 0% means no effect)
Summary of the method: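 The readout is membrane depolarisation from a cAMP-sensing CNG channel, detected with a potential dye at ex 535/em 590. Cells were HEK293-derived (endogenous PDE-IV) at 1000 cells/well, titrated up to 22.9 uM final.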

[9] = target: Cytochrome P450 3A4 (Homo sapiens) (UniProt P08684); assay: qHTS Assay for Inhibitors and Substrates of Cytochrome P450 3A4 (AID 884); also: potency is read from the fitted curve at half-maximal effect; nearly all actives have a fitted effect of over 50% in size
Summary of the method: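 Luminescent readout of luciferin produced by CYP3A4 (20 nM) dealkylation of Luciferin-PPXE, 25 uM (its KM). NADPH-driven reaction ran 60 min at RT after 10 min compound preincubation; data scaled to 57 uM ketoconazole as 100% inhibition.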

[10] = target: Cytochrome P450 3A4 (Homo sapiens) (UniProt P08684); assay: qHTS Assay for Activators of Cytochrome P450 3A4 (AID 885); also: nearly all actives have a fitted effect of over 65% in size
Summary of the method: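 Activators are scored by enhanced luminescence from CYP3A4 conversion of luciferin-PPXE (25uM, equal to KM) to luciferin, after 60 min at RT with an NADPH-regenerating system.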

[11] = target: Dual specificity protein kinase CLK4 (Homo sapiens) (UniProt Q9HAZ1); assay: qHTS Assay for Inhibitors of CDC-like Kinase 4 (Kinase-Glo Assay) (AID 1770); also: nearly all actives have a fitted effect of over 65% in size; also: potency is read from the fitted curve at half-maximal effect
Summary of the method: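 Readout: Kinase-Glo luminescence from ATP left after a 4.5 h room-temperature reaction of 25 nM Clk4 with 100 uM RS peptide and 1 uM ATP (final). Buffer: 25 mM Tris pH 7.5, 10 mM MgCl2.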

[12] = target: Dual specificity protein kinase CLK4 (Homo sapiens) (UniProt Q9HAZ1); assay: qHTS Assay for Inhibitors of CDC-like Kinase 4 (ADP-Glo Assay) (AID 1771); also: nearly all actives have a fitted effect of over 70% in size; also: potency is read from the fitted curve at half-maximal effect
Summary of the method: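 In this ADP-Glo format, 1 uM ATP and 100 uM RS peptide served as substrates for 25 nM Clk4 in Mg2+/EGTA/DTT/Triton buffer; reactions ran 1 hr at room temperature before luminescent ADP quantification.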

[13] = target: Dual specificity protein kinase CLK4 (Homo sapiens) (UniProt Q9HAZ1); assay: qHTS Assay for Inhibitors of CDC-like Kinase 4 (ADP-FP Assay) (AID 1795); also: nearly all actives have a fitted effect of over 60% in size; also: potency is read from the fitted curve at half-maximal effect
Summary of the method: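 FP readout: Orange Transcreener ADP2 tracer (4 nM) plus ADP antibody, read after 30 min at room temperature. Kinase step: 6.25 nM Clk4, 100 uM RS peptide, 1 uM ATP, pH 7.5, 1 h.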

[14] = target: Ubiquitin carboxyl-terminal hydrolase 1 (Homo sapiens) (UniProt O94782); assay: Inhibitors of USP1/UAF1: Pilot qHTS (AID 504865);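 also: rhodamine fluorescence freed from ubiquitin-rhodamine substrate followed over time; top concentration of the series differs between compounds; % is scaled to controls: 0 for no effect and ±100 for the full control effect; nearly all actives have a fitted effect of over 35% in size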
Summary of the method: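 1nM USP1/UAF1 + cpd, 15 min RT; start w/ Ub-Rho 150nM final; kinetic FL 480/540 nm, 6 reads q60 s. Buffer 50mM HEPES pH 7.8, 0.5mM EDTA, 1mM TCEP, 0.01% Tween-20, 0.1 mg/ml BSA.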

[15] = Primary qHTS for small molecule stabilizers of the endoplasmic reticulum resident proteome: Secreted ER Calcium Modulated Protein (SERCaMP) assay (AID 1508630); also: % is scaled to controls: 0 for no effect and ±100 for the full control effect
Summary of the method: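 The SH-SY5Y reporter protocol was run at 3 concentrations up to 38.3 uM (primary) or 11 concentrations (follow-up): 16 h compound, 100 nM thapsigargin for 4 h, then extracellular luciferase luminescence.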

[16] = target: Lysosomal acid glucosylceramidase (Homo sapiens) (UniProt P04062); assay: Glucocerebrosidase-p2 (AID 348; in the data active = potency below about 10 µM; also: potency is read from the fitted curve at half-maximal effect); settings: purified GBA, blue fluorogenic substrate, 40 min
Summary of the method: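 Normal human glucocerebrosidase (0.2 nM) with blue fluorogenic substrate (80 uM final) in citrate/phosphate pH 5.9 with 10mM sodium taurocholate, 0.01% tween-20; 40 min RT, NaOH/glycine stop; fluorescence Ex 365/Em 440; AC50 from a titration from 0.6 nM upwards.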

[17] = qHTS Assay for Identification of Small Molecule Agonists for Hypoxia Response Element Signaling Pathway (AID 914; active = well fitted activation curve with a large enough effect in the signal ratio, with a control signal flat, not every such curve was filed as active; the % refers to the signal ratio; also: potency is read from the fitted curve at half-maximal effect); settings: ME-180 (cervical carcinoma) HRE-bla reporter, beta-lactamase ratio, CoCl2, 17 h; activation: hits give high values
Summary of the method: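 HRE-bla ME-180 assay for agonist-like enhancement of an EC50 CoCl2 stimulus: 17 h at 37 degrees Celsius, CCF4 for 2.5 h, ratiometric 460/530 nm signal converted to %Activity and fitted to AC50.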

[18] = target: Cytochrome P450 2C9 (Homo sapiens) (UniProt P11712); assay: qHTS Assay for Inhibitors and Substrates of Cytochrome P450 2C9 (AID 883); also: nearly all actives have a fitted effect of over 60% in size; also: potency is read from the fitted curve at half-maximal effect
Summary of the method: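 CYP2C9 deoxyluciferin hydroxylation, 37C, 60 min with NADPH regeneration; 10nM enzyme, 100uM Luciferin-H (KM). Glo detection reagent stopped reaction; luminescence normalized to sulphaphenazole (57uM) full inhibition.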

[19] = target: Cytochrome P450 2C19 (Homo sapiens) (UniProt P33261); assay: qHTS Assay for Inhibitors and Substrates of Cytochrome P450 2C19 (AID 899); also: potency is read from the fitted curve at half-maximal effect; nearly all actives have a fitted effect of over 60% in size
Summary of the method: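 In 50mM KPO4, the reaction held 5nM enzyme and KM-level (10uM) Luciferin-H EGE; it ran 60 min at 37C after NADPH regeneration and a 10 min compound preincubation. Luminescence values were scaled to 57uM ketoconazole as complete inhibition.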

Chain of 3',5'-cyclic-AMP phosphodiesterase 4B (Homo sapiens) (Q07343 whole entry, looked up): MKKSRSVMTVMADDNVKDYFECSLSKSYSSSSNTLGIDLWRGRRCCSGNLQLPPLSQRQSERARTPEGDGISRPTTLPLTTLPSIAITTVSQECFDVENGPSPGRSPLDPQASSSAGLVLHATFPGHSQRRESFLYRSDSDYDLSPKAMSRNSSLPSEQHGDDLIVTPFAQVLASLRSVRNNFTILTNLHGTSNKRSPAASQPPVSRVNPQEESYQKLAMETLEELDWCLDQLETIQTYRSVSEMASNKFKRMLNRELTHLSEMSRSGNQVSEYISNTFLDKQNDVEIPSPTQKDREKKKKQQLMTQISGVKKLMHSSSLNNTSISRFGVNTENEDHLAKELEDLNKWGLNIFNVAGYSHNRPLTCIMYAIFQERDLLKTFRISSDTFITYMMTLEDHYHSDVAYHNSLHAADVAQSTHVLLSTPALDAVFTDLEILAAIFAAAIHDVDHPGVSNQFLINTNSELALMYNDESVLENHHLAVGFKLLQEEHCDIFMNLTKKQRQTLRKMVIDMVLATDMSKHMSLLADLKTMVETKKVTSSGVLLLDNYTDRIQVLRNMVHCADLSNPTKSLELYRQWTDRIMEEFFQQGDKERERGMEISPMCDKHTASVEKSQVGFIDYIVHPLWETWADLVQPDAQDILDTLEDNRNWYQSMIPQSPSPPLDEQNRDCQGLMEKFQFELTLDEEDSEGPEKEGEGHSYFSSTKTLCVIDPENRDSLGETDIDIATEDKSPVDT
Chain of Glucocorticoid receptor (Homo sapiens) (P04150 whole entry, looked up, the tested form may be a part): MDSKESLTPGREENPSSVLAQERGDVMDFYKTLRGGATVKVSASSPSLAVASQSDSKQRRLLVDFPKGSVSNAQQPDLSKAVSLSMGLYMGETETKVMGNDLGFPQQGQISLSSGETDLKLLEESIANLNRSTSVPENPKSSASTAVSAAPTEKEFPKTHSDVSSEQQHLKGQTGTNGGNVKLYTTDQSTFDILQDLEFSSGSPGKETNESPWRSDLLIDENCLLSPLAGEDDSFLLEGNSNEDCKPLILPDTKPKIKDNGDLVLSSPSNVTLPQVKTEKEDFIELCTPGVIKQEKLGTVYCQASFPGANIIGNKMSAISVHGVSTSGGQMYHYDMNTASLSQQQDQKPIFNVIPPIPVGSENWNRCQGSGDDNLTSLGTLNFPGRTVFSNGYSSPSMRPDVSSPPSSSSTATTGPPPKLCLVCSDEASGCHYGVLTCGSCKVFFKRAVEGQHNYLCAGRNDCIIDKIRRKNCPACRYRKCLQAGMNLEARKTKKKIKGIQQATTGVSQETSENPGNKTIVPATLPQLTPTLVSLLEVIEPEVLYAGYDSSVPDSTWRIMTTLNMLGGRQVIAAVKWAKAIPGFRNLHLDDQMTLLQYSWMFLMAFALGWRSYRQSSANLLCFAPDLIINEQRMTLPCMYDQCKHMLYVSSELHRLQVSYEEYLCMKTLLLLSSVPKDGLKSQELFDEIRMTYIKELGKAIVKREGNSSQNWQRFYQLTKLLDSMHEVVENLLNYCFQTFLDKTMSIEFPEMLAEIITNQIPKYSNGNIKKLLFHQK
Chain of Cytochrome P450 2C19 (Homo sapiens) (P33261 whole entry, looked up): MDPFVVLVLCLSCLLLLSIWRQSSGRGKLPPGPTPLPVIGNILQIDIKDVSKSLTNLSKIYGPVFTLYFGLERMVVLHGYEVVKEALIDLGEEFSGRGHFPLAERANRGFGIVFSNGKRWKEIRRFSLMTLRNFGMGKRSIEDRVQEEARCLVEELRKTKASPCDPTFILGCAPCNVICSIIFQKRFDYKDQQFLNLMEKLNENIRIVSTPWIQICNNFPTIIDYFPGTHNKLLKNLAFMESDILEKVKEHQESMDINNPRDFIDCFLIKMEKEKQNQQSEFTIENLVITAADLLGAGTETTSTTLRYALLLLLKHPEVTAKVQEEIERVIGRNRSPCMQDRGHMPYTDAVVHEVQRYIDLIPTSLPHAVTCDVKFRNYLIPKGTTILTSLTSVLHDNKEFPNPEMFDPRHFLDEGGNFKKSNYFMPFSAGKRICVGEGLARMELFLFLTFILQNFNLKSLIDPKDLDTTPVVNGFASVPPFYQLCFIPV
Chain of Ubiquitin carboxyl-terminal hydrolase 1 (Homo sapiens) (O94782 whole entry, looked up): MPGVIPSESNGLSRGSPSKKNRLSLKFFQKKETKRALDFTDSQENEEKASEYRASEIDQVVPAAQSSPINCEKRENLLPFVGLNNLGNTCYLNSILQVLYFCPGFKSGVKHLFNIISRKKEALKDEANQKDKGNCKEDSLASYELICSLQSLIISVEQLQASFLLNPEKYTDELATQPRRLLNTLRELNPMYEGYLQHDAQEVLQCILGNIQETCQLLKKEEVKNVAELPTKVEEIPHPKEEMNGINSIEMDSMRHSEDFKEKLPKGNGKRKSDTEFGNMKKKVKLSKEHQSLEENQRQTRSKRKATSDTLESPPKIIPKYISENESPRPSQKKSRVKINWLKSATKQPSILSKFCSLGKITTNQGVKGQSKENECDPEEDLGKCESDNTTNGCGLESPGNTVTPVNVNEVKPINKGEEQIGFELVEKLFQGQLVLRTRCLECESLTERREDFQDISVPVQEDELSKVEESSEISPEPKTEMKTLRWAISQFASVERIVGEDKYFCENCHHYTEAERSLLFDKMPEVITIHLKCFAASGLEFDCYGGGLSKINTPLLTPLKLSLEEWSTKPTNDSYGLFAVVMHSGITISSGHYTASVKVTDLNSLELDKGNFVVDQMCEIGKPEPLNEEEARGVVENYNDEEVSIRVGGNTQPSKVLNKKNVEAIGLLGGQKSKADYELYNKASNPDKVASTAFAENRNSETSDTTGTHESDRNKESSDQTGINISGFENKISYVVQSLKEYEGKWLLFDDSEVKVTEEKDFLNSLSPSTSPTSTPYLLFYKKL
Chain of Cytochrome P450 1A2 (Homo sapiens) (P05177 whole entry, looked up): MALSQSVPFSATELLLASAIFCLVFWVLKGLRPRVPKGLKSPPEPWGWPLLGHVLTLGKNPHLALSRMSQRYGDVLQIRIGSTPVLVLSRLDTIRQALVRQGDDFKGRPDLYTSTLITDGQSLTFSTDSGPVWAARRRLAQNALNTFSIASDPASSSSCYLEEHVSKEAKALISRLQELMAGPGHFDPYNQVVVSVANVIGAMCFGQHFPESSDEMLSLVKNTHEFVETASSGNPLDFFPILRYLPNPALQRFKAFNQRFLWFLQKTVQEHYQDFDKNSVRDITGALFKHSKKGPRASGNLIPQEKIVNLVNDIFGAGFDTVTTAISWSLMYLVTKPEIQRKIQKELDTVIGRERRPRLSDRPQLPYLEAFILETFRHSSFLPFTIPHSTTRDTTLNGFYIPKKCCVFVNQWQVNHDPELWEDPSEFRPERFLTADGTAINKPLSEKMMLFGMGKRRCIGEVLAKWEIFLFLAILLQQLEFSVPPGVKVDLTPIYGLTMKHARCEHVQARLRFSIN
Chain of Lysosomal acid glucosylceramidase (Homo sapiens) (P04062 whole entry, looked up): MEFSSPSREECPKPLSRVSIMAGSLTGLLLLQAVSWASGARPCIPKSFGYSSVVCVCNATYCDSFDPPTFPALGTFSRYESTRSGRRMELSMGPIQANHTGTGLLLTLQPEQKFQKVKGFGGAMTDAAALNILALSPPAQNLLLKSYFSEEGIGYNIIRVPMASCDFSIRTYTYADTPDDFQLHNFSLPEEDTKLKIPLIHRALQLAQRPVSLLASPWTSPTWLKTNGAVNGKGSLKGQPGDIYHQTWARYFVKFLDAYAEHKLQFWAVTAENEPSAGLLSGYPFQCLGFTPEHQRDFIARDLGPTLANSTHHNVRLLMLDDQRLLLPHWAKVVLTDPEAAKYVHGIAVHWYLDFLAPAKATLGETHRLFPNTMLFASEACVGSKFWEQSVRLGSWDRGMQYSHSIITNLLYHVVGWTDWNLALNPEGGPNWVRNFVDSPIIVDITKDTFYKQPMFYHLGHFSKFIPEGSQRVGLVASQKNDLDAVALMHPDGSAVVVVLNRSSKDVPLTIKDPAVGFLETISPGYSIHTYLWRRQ
Chain of Cytochrome P450 3A4 (Homo sapiens) (P08684 whole entry, looked up): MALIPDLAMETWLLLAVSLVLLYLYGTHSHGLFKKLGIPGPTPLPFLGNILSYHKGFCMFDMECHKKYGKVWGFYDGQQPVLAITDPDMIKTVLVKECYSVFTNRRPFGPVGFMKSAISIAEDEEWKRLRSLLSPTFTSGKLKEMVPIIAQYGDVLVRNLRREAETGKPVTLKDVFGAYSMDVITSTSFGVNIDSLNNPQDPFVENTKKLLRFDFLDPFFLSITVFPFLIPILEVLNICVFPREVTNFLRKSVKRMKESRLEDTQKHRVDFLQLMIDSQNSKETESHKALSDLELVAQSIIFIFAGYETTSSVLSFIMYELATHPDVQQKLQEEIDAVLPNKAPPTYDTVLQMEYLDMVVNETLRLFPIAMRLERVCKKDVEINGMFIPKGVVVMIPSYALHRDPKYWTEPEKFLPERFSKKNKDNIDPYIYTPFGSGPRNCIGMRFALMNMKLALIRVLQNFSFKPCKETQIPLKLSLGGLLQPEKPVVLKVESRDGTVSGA
Chain of Dual specificity protein kinase CLK4 (Homo sapiens) (Q9HAZ1 whole entry, looked up): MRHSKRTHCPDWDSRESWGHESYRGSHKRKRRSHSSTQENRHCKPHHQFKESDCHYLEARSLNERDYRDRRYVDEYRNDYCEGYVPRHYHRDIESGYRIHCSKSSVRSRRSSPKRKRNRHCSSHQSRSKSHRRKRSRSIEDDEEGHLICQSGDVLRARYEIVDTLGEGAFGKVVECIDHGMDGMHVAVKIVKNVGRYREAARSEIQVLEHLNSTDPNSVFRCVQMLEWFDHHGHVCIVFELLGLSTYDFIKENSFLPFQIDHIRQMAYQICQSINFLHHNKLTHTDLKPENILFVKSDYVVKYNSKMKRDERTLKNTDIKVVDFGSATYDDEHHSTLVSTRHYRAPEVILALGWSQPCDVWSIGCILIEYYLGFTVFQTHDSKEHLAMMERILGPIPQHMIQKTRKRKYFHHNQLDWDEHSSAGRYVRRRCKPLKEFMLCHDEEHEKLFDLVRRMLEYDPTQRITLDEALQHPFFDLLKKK

COc1ncc2nc(-c3ccc(F)cc3)c(=O)n(Cc3ccc(F)cc3)c2n1
active: Potency [2] 1.58 µM | Potency [9] 3.16 µM
inactive: activity change, negative = inhibition [1] 1.72% | activity change, negative = inhibition [3] -1.74% | activity, negative = inhibition [4] -13.2% | Potency [5] > 9.22 µM | Potency [6] > 46 µM | Potency [7] | Potency [8] | Potency [10] | Potency [11] | Potency [12] | Potency [13] | Potency [14] | outcome [15]

CCNc1ncc2nc(-c3ccc(F)cc3)c(=O)n(-c3ccccc3)c2n1
inactive: Potency [16] > 11.4 µM | Potency [5] > 9.22 µM | Potency [6] > 46 µM | Potency [7] | Potency [11] | Potency [12] | Potency [13] | Potency [14] | outcome [15]
active: Potency [2] 0.398 µM | Potency [17] 3.16 µM

Cc1noc(C)c1-c1nccc(N2CCN(C)CC2)n1
inactive: activity change, negative = inhibition [1] 16% | activity change, negative = inhibition [3] -10.9% | activity, negative = inhibition [4] 11.7% | Potency [5] > 46 µM | Potency [6] > 46 µM | Potency [7] | Potency [8] | Potency [11] | Potency [12] | Potency [13] | Potency [14] | outcome [15]
active: Potency [2] 2 µM

CN(C)c1ncc2nc(CCc3ccccc3)c(=O)n(C3CC3)c2n1
inactive: Potency [16] > 11.4 µM | activity, negative = inhibition [4] -4.87% | Potency [5] > 9.22 µM | Potency [6] > 46 µM | Potency [7] | Potency [10] | Potency [11] | Potency [12] | Potency [13] | Potency [14] | outcome [15]
active: Potency [2] 3.16 µM

CCNc1ncc2nc(-c3ccc(OC)cc3)c(=O)n(Cc3ccc(F)cc3)c2n1
active: Potency [17] 1.26 µM
inactive: Potency [16] > 11.4 µM | Potency [2] | Potency [5] > 9.22 µM | Potency [6] > 46 µM | Potency [7] | Potency [18] | Potency [11] | Potency [12] | Potency [13] | Potency [14] | outcome [15]

CN(C)c1ncc2nc(-c3ccc(Cl)cc3)c(=O)n(Cc3cccs3)c2n1
inactive: Potency [16] > 11.4 µM | Potency [5] > 9.22 µM | Potency [6] > 46 µM | Potency [7] | Potency [8] | Potency [11] | Potency [12] | Potency [13] | Potency [14] | outcome [15]
active: Potency [2] 1.58 µM | activity, negative = inhibition [4] 153% [activator] | Potency [17] 0.398 µM

Cn1cc(-c2nc3cnc(N4CCNCC4)nc3n(Cc3ccc(F)cc3)c2=O)c2ccccc21
active: Potency [2] 20 µM | activity change, negative = inhibition [3] 68.4% [activator] | Potency [19] 7.94 µM
inactive: Potency [16] > 11.4 µM | Potency [5] > 9.22 µM | Potency [6] > 46 µM | Potency [8] | Potency [10] | Potency [11] | Potency [12] | Potency [13] | outcome [15]

Cc1noc(C)c1-c1nccc(N(C)C)n1
active: Potency [2] 0.631 µM
inactive: activity change, negative = inhibition [1] 2.07% | activity change, negative = inhibition [3] -4.83% | activity, negative = inhibition [4] 15.8% | Potency [5] > 46 µM | Potency [6] > 46 µM | Potency [7] | Potency [8] | Potency [10] | Potency [11] | Potency [12] | Potency [13] | Potency [14] | outcome [15]

CN1CCN(c2ncc3nc(-c4cccs4)c(=O)n(Cc4ccc(F)cc4)c3n2)CC1
inactive: Potency [16] > 11.4 µM | Potency [5] > 9.22 µM | Potency [6] > 46 µM | Potency [8] | Potency [11] | Potency [12] | Potency [13] | Potency [14] | outcome [15]

COc1ccc(-n2c(=O)c(CCc3ccccc3)nc3cnc(N4CCOCC4)nc32)cc1
inactive: activity change, negative = inhibition [1] -17% | activity change, negative = inhibition [3] -7.5% | activity, negative = inhibition [4] -13.2% | Potency [5] > 9.22 µM | Potency [6] > 46 µM | Potency [7] | Potency [8] | Potency [10] | Potency [11] | Potency [12] | Potency [13] | Potency [14] | outcome [15]
active: Potency [2] 15.8 µM

CN(C)c1ncc2nc(-c3cccc(C#N)c3)c(=O)n(C)c2n1
inactive: Potency [16] > 11.4 µM | activity change, negative = inhibition [3] 5.54% | activity, negative = inhibition [4] -1.63% | Potency [5] > 9.22 µM | Potency [6] > 46 µM | Potency [7] | Potency [8] | Potency [11] | Potency [12] | Potency [13] | outcome [15]

Cc1cccc(CNc2ccnc(-c3cccc(C#N)c3)n2)c1
active: Potency [2] 0.398 µM | Potency [9] 1.26 µM | Potency [19] 2.51 µM | Potency [11] 11.2 µM | Potency [12] 7.94 µM | Potency [13] 11.2 µM
inactive: Potency [16] > 11.4 µM | Potency [5] > 46 µM | Potency [6] > 46 µM | Potency [8] | Potency [10] | Potency [14] | outcome [15]

N#CCCn1c(=O)c(-c2ccc(Cl)cc2)nc2cnc(N3CCNCC3)nc21
inactive: Potency [16] > 11.4 µM | Potency [5] > 9.22 µM | Potency [6] > 46 µM | Potency [7] | Potency [8] | Potency [10] | Potency [11] | Potency [12] | Potency [13] | Potency [14] | outcome [15]

COc1ccc2[nH]cc(CCNc3ncncc3-c3cccc(NS(C)(=O)=O)c3)c2c1
active: Potency [2] 12.6 µM | Potency [18] 0.398 µM | Potency [9] 0.398 µM | Potency [19] 5.01 µM | Potency [11] 25.1 µM | Potency [12] 35.5 µM | Potency [13] 10 µM
inactive: activity change, negative = inhibition [1] -19.1% | activity change, negative = inhibition [3] 15.3% | activity, negative = inhibition [4] -18.7% | Potency [5] > 46 µM | Potency [6] > 46 µM | Potency [7] | Potency [8] | Potency [10] | Potency [14] | outcome [15]
